This note sets out measurements from PubChem BioAssay (NCI).

The panel holds about 83,000 compounds, 20% with a hit somewhere; the sample as a whole holds those more often.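 For each line, cells grew in 96-well plates with the test compound present at a single concentration for 48 hours.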 Values without a mark were called inactive. Calls of active or inactive are those of the source. How the source made its calls: active means growth percent below 10; inactive means the rest.

This assay concerns UO-31 renal. Description: NCI-60 one-dose screen, 48 h (100 = growth as untreated, 0 = no growth, -100 = all killed). As to conditions: 10 µM unless noted.
Consider `CCCCCc1ccc(S(=O)(=O)Nc2cccc(-c3csc(NC(=O)CNCCN(C)C)n3)c2)cc1`, for which the growth was 74.8%.
To `O=C1CCCc2nc(Nc3ccc(S(=O)(=O)Nc4ccc([N+](=O)[O-])cc4)cc3)ncc21` belongs 87.1%; to `Clc1nc2ccccc2nc1-c1nnc(C2CCCCC2)o1`, 92.7%.
`Cc1ccc(C2=NN(C)C(=O)C3(CCCC3)C2)cc1`: the growth is 95.5%.
As to `O=C1[C@H]2Cc3c([nH]c4ccccc34)[C@@H](c3c(Cl)cccc3Cl)N2C(=O)CN1C1CCN(CC2CCCCC2)CC1`, the growth was 62.6%.
As for `NC(=O)c1cccc(-n2ccc3cc(NC(=O)Nc4ccc(N5CCOCC5)c(C(F)(F)F)c4)ccc32)n1`, the growth was 4.85% (active).
With `COc1ccc(N2CCN(C3=C(Cl)C(=O)C(C)=C(C)C3=O)CC2)cc1`, the growth is 91.4%.
For the compound `C=C(C=O)[C@@H]1CC[C@]2(C)[C@H](C(=O)C=C3[C@H]4C[C@](C)(C(=O)OC)CC[C@]4(C)CC[C@]32C)[C@@]1(C)CCC#N`, the growth was -91.5% (active).
To `CCOc1ccc(C(=O)Nc2ncc(Cc3ccc(F)cc3)s2)cc1` belongs 41.9%.
In the case of `Cc1ccc(-c2cc3nc(C(Cl)Cl)nc(-c4cccs4)n3n2)cc1`, the growth is 70.7%.
On to `CCOC(=O)c1c(N)c(C#N)cn1-c1cc(OC)c(OC)c(OC)c1`, for which the growth is 88.8%.
`CC(=O)C1=C(C)NC(NNC(N)=S)=NC1c1ccccc1` (configuration not stated): the growth was 59.5%.
On to `NS(=O)(=O)c1ccc(Nc2nc(N/N=C/c3ccccn3)nc(Nc3ccccc3)n2)cc1`, for which the growth was 17.4%.
For the compound `Oc1cccc2ccc(-c3nnc(SCc4ccc(O)c5ncccc45)o3)nc12`, the growth was -6.85% (active).
As for `O=C1CCCC2=C1C(c1c[nH]c3ccc(Br)cc13)Cc1cc(Br)ccc1N2` (configuration not stated), the growth is 36.3%.
To `COC(=O)c1[nH]nc2c1C1(C(=O)N(C)c3ccccc31)C(C#N)=C(N)O2` (configuration not stated) belongs 79.7%.
Regarding `CC1=NC2=NC(=O)/C(=C3/N=C(C)C=C(c4ccccc4)N3N)NN2C(c2ccccc2)=C1`, the growth was 78.6%.
Regarding `Nc1cc(-c2c[nH]c3ccc(Br)cc23)nc2cc(-c3c[nH]c4ccc(Br)cc34)nn12`, the growth is 41.3%.
With `O=S(=O)(NCCNc1nccc(-n2cnc3ccccc32)n1)c1ccc(Cl)cc1`, the growth was 81.6%.
As to `COc1ccc(Cn2cc3c(c2-c2cc(OC)c(OC)c(OC)c2)CCc2c(CN4CCOCC4)noc2-3)cc1`, the growth is 39.5%.
Take `CN(C)CCN(C)c1ccc2ncc(C#Cc3cncc(C(=O)Nc4ccc(CN5CCN(C)CC5)c(C(F)(F)F)c4)c3)n2n1`: the growth was 68.7%.
Turning to `CCO/C=N/C1=C(C#N)C(c2ccc(F)cc2)c2sc3c(CC)cccc3c2O1` (configuration not stated), the growth was 32.2%.
Consider `COc1ccc(/C=C/C(=O)c2cccc(NC(=O)CSc3nc4ccccc4c(=O)n3-c3ccccc3)c2)cc1OC`, for which the growth is 91.9%.
Take `CCN1CCN(Cc2cn(-c3ccc(S(N)(=O)=O)cc3)nn2)CC1`: the growth is 94%.
`Cc1cccc2c3c(sc12)C(c1ccc(Cl)cc1)c1c(nc(CC(=O)Nc2ccccc2)[nH]c1=O)O3` (configuration not stated): the growth is 50.9%.
As for `C=C=COc1cccc(/C(N)=N/C(N)=N/c2nc3ccccc3s2)c1`, the growth is 31.2%.
On to `Cc1cc2nc(C(Cl)Cl)nc(-c3cccs3)n2n1`, for which the growth is 31%.
